According to PubChem BioAssay (EPA / NIEHS):
Inconclusive results are not listed. The source made the active and inactive calls. Rule for the calls: active = hit-call score of the fitted dose curve at least 0.9, where 1 is the maximum; inconclusive = response in the unintended direction; inactive = score below 0.9.

read-out: xenobiotic metabolism (CYP1A1), CYP1A1 (gene 1543); test: CLD_CYP1A1_48hr: CellzDirect (CLD) Gene Expression Assay for xenobiotic metabolism (CYP1A1) at 48 hours (AID 2283705)
Protocol: CLD_48hr is a cell-based, multiplexed-readout assay that uses hepatocyte, a human liver primary cell, with measurements taken at 48 hours after chemical dosing in a 96-well plate.CLD_CYP1A1_48hr is one of 16 assay component(s) measured or calculated from the CLD_48hr assay. It is designed to make measurements of mRNA induction, a form of inducible reporter, as detected with chemiluminescence signals by Quantitative Nuclease Protection Assay (qNPA) technology.Data from the assay component CLD_CYP1A1_48hr was analyzed at the endpoint, CLD_CYP1A1_48hr, in the positive analysis fitting direction relative to DMSO as the negative control and baseline of activity. Using a type of inducible reporter, gain-of-signal activity can be used to understand changes in the reporter gene as they relate to the gene CYP1A1. Furthermore, this assay endpoint can be referred to as a primary readout. To generalize the intended target to other relatable targets, this assay endpoint is annotated to the cyp intended target family, where subfamily is xenobiotic metabolism.
Human hepatocyte cultures were treated daily for two consecutive days with fresh dosing solutions containing appropriate concentrations of the 320 ToxCast chemicals (chemical identities were blinded to CellzDirect and other ToxCast collaborators), vehicle control (0.2% DMSO), and positive control inducers as summarized in Table 1. Due to the large number of treatment groups and chemicals examined, the ToxCast chemicals were divided into two groups (spanning two independent cultures of hepatocytes from separate donor preparations (Hu778: ToxCast plates 1 and 2; Hu776: ToxCast plates 3 and 4). Each preparation of human hepatocyte cultures was treated with respective vehicle control, medium only control, set of six positive controls/reference chemicals for the five hepatic receptor pathways, and a subset of eight of the ToxCast chemicals (indoxacarb, pyrithiobac-sodium, norflurazon, cyhalofop-butyl, methomyl, thiram, acetochlor, and propiconazole). These replicate data, coupled with internal replicates designed within the blinded ToxCast chemical library, provided additional data to evaluate interindividual differences between hepatocyte preparations and their potential impact on chemical profiles.Cell morphology and integrity were evaluated using phase-contrast microscopy as an indicator of hepatocyte cell health (Tyson & Green, 1987). Cultures for each treatment group (i.e., media, vehicle [0.2% DMSO], positive control inducers [multiple concentrations], and the ToxCast chemicals [multiple concentrations]) were observed and cell morphology was assessed relative to vehicle control cultures at each harvest time point (0, 6, 24, or 48 h). […] Images were evaluated at the conclusion of the study to assess changes in cell integrity and account for the effects of chemical exposure on uncharacteristic changes in concentration-dependent gene expression profiles. The results from these determinations of apparent cytotoxicity were annotated (yes/no) alongside the corresponding qNPA data for reference.At the conclusion of each treatment period, hepatocyte cultures (96-well) were washed with 1 volume of HBSS, lysed by addition of 25 ul ArrayPlate lysis buffer (HTG, Tucson, AZ), and 70 ul/well of Denaturation Oil, denatured by incubation at 95C for 10 min, and frozen at approximately -70C until analysis by nuclease protection assay (qNPA) (Roberts et al., 2007). For qNPA analysis, cell lysates were thawed at 50C for approximately 30 min, qNPA probes were added, and samples were incubated at 95C for 10 min to begin the detection process by denaturing the target RNA, dissociating the duplexes and secondary structure hybridization. At the conclusion of the hybridization period, S1 nuclease reagent was added to each sample to digest all nonprotected nucleotides at 50C for 60-90 min. […]

Question: With `CC(C)OC(=O)Nc1cccc(Cl)c1` as the compound, how does the AC50 read?
Answer: 5.09 µM (active)

Question: For `O=[N+]([O-])/N=C1\NCCN1Cc1ccc(Cl)nc1`, which outcome is on record?
Answer: inactive

Question: Which AC50 does the source give for `[2H]C1([2H])[n+]2ccccc2-c2cccc[n+]2C1([2H])[2H]` here?
Answer: 20 µM (active)

Question: With `COc1cc(OC)nc(NC(=O)NS(=O)(=O)c2cc(NC=O)ccc2C(=O)N(C)C)n1` as the compound, how does the outcome read?
Answer: inactive

Question: With `CC(C)(C)C(O)/C(=C\c1ccc(Cl)cc1Cl)n1cncn1` (stereo not given) as the compound, how does the AC50 read?
Answer: 20 µM (active)

Question: With `COP(=S)(OC)Oc1ccc(SC)c(C)c1` as the compound, how does the AC50 read?
Answer: 33.4 µM (active)

Question: For `CCN(CC)C(=O)SCc1ccc(Cl)cc1`, which outcome is on record?
Answer: inactive

Question: Which outcome does the source give for `CNC(=O)Oc1cccc(N=CN(C)C)c1` here?
Answer: inactive

Question: With `Oc1cc(Cl)ccc1Oc1ccc(Cl)cc1Cl` as the compound, how does the outcome read?
Answer: inactive

Question: How did the AC50 turn out when `C[C@H]1[C@H](c2ccc(Cl)cc2)SC(=O)N1C(=O)NC1CCCCC1` was run?
Answer: 34 µM (active)

Question: With `O=C(O)CCCOc1ccc(Cl)cc1Cl` as the compound, how does the outcome read?
Answer: inactive

Question: `CCOc1nc(NC)nc(NC(=O)NS(=O)(=O)c2ccccc2C(=O)OC)n1` was tested. Which AC50 did it give?
Answer: 20 µM (active)

Question: With `CNC(=O)Oc1ccccc1OC(C)C` as the compound, how does the outcome read?
Answer: inactive

Question: For `CCC(C)Nc1c([N+](=O)[O-])cc(C(C)(C)C)cc1[N+](=O)[O-]` (stereo not given), which AC50 is on record?
Answer: 3.77 µM (active)

Question: With `CCCN(CCOc1c(Cl)cc(Cl)cc1Cl)C(=O)n1ccnc1` as the compound, how does the AC50 read?
Answer: 0.458 µM (active)

Question: With `CCS(=O)(=O)c1cccnc1S(=O)(=O)NC(=O)Nc1nc(OC)cc(OC)n1` as the compound, how does the AC50 read?
Answer: 2.37 µM (active)

Question: For `COC(=O)c1ccccc1S(=O)(=O)NC(=O)N(C)c1nc(C)nc(OC)n1`, which outcome is on record?
Answer: inactive

Question: Which AC50 does the source give for `O=[N+]([O-])c1c(Cl)c(Cl)c(Cl)c(Cl)c1Cl` here?
Answer: 3.97 µM (active)

Question: How did the AC50 turn out when `COc1nn(CSP(=S)(OC)OC)c(=O)s1` was run?
Answer: 11.2 µM (active)

Question: For `COP(=S)(OC)Oc1ccc([N+](=O)[O-])cc1`, which AC50 is on record?
Answer: 12.2 µM (active)

Question: How did the outcome turn out when `CCC(C)(C)C(=O)OC1=C(c2ccc(Cl)cc2Cl)C(=O)OC12CCCCC2` was run?
Answer: inactive

Question: Which outcome does the source give for `CCc1ccc(C(=O)NN(C(=O)c2cc(C)cc(C)c2)C(C)(C)C)cc1` here?
Answer: inactive

Question: For `CCOC1Oc2ccc(OS(C)(=O)=O)cc2C1(C)C` (stereo not given), which outcome is on record?
Answer: inactive

Question: With `O=C(Nc1ccccc1)Nc1cnns1` as the compound, how does the AC50 read?
Answer: 20 µM (active)

Question: How did the outcome turn out when `CC[C@H](C)[C@H]1O[C@]2(C=C[C@@H]1C)C[C@@H]1C[C@@H](C/C=C(\C)[C@@H](O[C@H]3C[C@H](OC)[C@@H](O[C@H]4C[C@H](OC)[C@@H](O)[C@H](C)O4)[C@H](C)O3)[C@@H](C)/C=C/C=C3\CO[C@@H]4[C@H](O)C(C)=C[C@@H](C(=O)O1)[C@]34O)O2` (tested in a mixture with another compound) was run?
Answer: inactive

Question: `N#Cc1c(Cl)c(Cl)c(Cl)c(C#N)c1Cl` was tested. Which outcome did it give?
Answer: inactive

Question: For `N#CN`, which outcome is on record?
Answer: inactive

Question: With `Clc1ccccc1-c1nnc(-c2ccccc2Cl)nn1` as the compound, how does the AC50 read?
Answer: 9.05 µM (active)

Question: `CCC(C)(NC(=O)c1cc(Cl)c(C)c(Cl)c1)C(=O)CCl` (stereo not given) was tested. Which AC50 did it give?
Answer: 3.97 µM (active)

Question: `COC(=O)c1ccccc1CS(=O)(=O)NC(=O)Nc1nc(OC)cc(OC)n1` was tested. Which outcome did it give?
Answer: inactive

Question: For `O=C(O)COc1ccc(Cl)cc1Cl`, which outcome is on record?
Answer: inactive

Question: For `CC1(C)C(C=C(Cl)Cl)C1C(=O)OC(C#N)c1ccc(F)c(Oc2ccccc2)c1` (stereo not given), which outcome is on record?
Answer: inactive

Question: With `CC(C)N(C(=O)COc1nnc(C(F)(F)F)s1)c1ccc(F)cc1` as the compound, how does the AC50 read?
Answer: 14.2 µM (active)

Question: With `CC(C)(C)C(O)C(Oc1ccc(Cl)cc1)n1cncn1` (stereo not given) as the compound, how does the AC50 read?
Answer: 5.32 µM (active)

Question: `CCCN(CCC)c1c([N+](=O)[O-])cc(C(F)(F)F)cc1[N+](=O)[O-]` was tested. Which AC50 did it give?
Answer: 15.3 µM (active)

Question: Which AC50 does the source give for `O=C(O)C(F)(F)C(F)(F)C(F)(F)C(F)(F)C(F)(F)C(F)(F)C(F)(F)F` here?
Answer: 0.0776 µM (active)

Question: `COP(=O)(OC)OC=C(Cl)Cl` was tested. Which outcome did it give?
Answer: inactive

Question: Which outcome does the source give for `C#CCN1C(=O)COc2cc(F)c(N3C(=O)C4=C(CCCC4)C3=O)cc21` here?
Answer: inactive

Question: Which AC50 does the source give for `CCOCN(C(=O)CCl)c1c(C)cccc1CC` here?
Answer: 1.85 µM (active)

Question: `CNC(=O)/C=C(\C)OP(=O)(OC)OC` was tested. Which outcome did it give?
Answer: inactive
